# Assay results from the supplement of paper PMC11001985.
# Compound: C#CCNC(=O)CCSSCCC(=O)NCCc1ccc(C=O)c(C=O)c1
# Test: lysine labeling ratio R10:1 (500 µM / 50 µM probe), SILAC-ABPP in living cells; higher = lower intrinsic lysine reactivity toward the probe, active = 2 or less
# Details: HeLa; probe concentrations 500 vs 50 µM
# Outline: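 An alkyne-tagged lysine probe with a disulfide linker labelled living HeLa cells in PBS at room temperature at either 50 µM or 500 µM, using SILAC light and heavy cells in forward and reverse label swaps. Lysates were mixed, clicked to biotin-azide, trypsin-digested, enriched on neutravidin, DTT-released, alkylated and measured by LC-MS/MS on a TIMS-TOF Pro. Each lysine's R is the filtered median high-probe/low-probe MS1 peptide ratio, combined as the median over forward and reverse replicates, with 20 as the upper limit.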
# UniProt P11940, sequence (P11940 whole entry): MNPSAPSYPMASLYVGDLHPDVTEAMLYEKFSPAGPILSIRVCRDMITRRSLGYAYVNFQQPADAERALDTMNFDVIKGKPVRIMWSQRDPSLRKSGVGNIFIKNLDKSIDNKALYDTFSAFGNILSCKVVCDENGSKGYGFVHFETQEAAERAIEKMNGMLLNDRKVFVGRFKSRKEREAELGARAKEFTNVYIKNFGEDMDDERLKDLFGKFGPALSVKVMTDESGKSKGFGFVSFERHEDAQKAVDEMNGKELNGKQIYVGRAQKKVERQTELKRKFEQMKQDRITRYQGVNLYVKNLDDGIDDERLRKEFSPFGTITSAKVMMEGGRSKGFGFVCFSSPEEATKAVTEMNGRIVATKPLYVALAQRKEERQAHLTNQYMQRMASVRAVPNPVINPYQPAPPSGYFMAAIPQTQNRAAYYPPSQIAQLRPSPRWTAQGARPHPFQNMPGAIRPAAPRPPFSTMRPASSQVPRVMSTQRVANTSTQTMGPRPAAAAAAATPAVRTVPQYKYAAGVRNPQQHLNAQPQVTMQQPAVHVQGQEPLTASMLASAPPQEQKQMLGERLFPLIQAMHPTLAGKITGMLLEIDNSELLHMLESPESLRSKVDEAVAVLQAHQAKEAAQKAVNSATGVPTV
# UniProt P14625, sequence (P14625 whole entry): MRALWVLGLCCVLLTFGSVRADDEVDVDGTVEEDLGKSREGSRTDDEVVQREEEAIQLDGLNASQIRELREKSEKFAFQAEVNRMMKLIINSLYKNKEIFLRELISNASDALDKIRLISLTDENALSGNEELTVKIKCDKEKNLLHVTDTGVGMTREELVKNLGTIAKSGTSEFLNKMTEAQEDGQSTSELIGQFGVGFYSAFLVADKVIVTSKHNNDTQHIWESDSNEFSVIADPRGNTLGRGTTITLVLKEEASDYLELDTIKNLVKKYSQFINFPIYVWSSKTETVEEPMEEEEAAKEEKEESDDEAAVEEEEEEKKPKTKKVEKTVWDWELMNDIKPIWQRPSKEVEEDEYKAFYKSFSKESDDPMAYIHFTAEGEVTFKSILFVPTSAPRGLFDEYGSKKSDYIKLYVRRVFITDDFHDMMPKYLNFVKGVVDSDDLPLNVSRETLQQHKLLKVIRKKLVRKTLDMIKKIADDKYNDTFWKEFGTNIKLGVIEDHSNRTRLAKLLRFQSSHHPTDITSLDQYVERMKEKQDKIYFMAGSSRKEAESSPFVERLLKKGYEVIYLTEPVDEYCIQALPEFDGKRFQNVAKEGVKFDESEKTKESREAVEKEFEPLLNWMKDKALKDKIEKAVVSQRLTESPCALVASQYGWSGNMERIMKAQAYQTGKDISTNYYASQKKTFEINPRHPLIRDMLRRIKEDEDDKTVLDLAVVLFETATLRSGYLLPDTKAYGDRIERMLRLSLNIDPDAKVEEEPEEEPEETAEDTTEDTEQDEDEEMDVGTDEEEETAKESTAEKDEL
# UniProt O15230, sequence (O15230 whole entry): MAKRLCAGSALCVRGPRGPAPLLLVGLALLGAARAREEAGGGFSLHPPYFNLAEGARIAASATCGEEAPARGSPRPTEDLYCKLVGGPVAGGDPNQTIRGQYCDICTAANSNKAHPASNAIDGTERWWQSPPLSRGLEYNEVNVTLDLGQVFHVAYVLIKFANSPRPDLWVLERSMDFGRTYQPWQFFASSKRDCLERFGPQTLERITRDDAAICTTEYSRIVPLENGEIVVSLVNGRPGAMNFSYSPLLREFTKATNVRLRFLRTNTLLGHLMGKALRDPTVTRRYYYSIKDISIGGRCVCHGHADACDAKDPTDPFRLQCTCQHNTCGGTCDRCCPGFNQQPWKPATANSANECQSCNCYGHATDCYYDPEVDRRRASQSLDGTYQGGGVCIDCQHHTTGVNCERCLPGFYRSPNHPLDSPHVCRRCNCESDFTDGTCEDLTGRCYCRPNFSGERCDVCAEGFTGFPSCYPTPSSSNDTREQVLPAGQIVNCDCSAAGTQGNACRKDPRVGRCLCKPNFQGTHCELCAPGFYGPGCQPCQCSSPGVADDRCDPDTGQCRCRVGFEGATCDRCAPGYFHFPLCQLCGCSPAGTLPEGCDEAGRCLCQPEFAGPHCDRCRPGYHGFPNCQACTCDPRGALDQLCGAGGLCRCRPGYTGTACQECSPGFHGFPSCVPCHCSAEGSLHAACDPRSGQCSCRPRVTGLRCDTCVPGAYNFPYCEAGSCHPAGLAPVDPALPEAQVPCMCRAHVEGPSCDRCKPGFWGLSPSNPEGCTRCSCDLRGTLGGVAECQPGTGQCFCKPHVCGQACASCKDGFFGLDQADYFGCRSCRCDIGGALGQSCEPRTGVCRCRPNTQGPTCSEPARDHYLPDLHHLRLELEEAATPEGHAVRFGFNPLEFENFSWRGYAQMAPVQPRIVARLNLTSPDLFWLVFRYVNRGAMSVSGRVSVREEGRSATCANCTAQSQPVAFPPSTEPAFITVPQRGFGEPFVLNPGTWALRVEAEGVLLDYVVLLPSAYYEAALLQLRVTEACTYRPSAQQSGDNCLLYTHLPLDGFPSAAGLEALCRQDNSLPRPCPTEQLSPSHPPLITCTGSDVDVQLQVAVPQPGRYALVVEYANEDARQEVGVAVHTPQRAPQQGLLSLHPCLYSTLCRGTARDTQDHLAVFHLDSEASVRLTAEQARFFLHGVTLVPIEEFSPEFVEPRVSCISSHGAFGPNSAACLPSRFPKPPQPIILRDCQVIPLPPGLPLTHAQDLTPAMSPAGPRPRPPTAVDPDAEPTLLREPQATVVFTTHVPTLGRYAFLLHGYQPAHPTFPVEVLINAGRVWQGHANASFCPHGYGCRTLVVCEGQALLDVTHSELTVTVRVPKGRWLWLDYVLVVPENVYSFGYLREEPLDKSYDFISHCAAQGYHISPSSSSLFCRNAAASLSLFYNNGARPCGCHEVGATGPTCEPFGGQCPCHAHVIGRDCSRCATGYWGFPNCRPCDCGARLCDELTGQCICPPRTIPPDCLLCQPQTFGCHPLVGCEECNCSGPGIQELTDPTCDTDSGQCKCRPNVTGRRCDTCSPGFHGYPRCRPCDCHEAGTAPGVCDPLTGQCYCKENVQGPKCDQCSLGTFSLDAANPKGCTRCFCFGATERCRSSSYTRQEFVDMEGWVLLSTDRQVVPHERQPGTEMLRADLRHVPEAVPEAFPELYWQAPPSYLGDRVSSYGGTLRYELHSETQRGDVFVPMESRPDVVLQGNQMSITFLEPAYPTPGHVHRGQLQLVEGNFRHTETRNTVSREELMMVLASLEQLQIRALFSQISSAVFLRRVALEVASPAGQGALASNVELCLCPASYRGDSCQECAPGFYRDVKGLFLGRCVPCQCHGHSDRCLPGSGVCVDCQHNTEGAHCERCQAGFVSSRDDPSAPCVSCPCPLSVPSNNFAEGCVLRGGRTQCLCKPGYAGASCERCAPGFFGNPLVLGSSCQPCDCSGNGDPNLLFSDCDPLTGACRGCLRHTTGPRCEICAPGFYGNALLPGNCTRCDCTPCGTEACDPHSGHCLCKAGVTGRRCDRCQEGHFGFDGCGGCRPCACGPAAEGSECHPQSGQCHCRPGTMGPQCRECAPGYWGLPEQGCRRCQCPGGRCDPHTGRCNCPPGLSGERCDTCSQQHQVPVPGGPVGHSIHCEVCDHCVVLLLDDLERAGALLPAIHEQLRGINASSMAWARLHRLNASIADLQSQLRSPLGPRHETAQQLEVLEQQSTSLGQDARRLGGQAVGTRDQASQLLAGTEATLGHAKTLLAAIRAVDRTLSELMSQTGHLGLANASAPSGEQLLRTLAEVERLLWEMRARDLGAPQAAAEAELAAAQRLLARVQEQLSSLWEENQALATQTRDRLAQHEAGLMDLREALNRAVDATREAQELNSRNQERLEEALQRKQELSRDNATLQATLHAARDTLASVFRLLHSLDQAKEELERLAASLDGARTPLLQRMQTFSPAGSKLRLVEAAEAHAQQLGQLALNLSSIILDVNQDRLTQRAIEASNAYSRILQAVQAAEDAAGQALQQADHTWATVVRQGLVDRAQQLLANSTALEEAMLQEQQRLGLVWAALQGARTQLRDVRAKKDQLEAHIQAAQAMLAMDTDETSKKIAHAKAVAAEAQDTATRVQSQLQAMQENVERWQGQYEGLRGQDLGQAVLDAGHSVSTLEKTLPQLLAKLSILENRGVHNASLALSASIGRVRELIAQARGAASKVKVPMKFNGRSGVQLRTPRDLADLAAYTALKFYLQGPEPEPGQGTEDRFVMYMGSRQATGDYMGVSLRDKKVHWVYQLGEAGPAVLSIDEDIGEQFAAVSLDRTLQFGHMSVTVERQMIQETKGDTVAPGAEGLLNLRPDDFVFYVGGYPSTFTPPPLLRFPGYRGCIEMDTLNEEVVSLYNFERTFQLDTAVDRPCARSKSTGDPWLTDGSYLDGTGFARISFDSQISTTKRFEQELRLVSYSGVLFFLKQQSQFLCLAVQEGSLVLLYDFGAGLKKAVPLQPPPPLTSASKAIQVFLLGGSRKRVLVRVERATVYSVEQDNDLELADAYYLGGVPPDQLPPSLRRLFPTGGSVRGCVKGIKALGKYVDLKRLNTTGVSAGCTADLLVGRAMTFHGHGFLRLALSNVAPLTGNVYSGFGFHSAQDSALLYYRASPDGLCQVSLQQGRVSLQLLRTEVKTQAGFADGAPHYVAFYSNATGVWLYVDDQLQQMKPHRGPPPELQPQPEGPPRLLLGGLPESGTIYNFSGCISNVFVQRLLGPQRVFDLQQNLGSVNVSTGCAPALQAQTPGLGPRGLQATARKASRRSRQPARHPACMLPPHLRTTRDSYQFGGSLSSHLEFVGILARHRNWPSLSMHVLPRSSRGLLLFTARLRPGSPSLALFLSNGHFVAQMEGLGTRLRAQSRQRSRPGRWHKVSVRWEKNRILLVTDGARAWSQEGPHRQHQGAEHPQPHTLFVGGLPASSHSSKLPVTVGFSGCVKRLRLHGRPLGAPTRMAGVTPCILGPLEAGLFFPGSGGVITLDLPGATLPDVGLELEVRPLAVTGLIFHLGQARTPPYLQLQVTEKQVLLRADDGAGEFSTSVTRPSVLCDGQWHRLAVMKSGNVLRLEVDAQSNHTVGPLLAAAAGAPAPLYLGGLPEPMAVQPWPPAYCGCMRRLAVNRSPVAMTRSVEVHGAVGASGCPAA
row,Target,lysine labeling ratio R10:1
1,NRP1 (lysine site: K534) (UniProt O14786),2.17 (inactive)
2,UniProt Q9UII2 (lysine site: K90),6.67 (inactive)
3,FLNB (lysine site: K1955) (UniProt O75369),1.23 (active)
4,PPL (lysine site: K1151) (UniProt O60437),3.53 (inactive)
5,LRP8 (lysine site: K420) (UniProt Q14114),0.962 (active)
6,ULBP2 (lysine site: K116) (UniProt Q9BZM5),5.14 (inactive)
7,UniProt P62316 (lysine site: K118),6.15 (inactive)
8,RTN4 (lysine site: K1104) (UniProt Q9NQC3),1.32 (active)
9,KRT18 (lysine site: K187) (UniProt P05783),3.47 (inactive)
10,HSP90B1 (lysine site: K75) (UniProt P14625),1.47 (active)
11,SLC3A2 (lysine site: K257) (UniProt P08195),1.64 (active)
12,C1QBP (lysine site: K91) (UniProt Q07021),0.97 (active)
13,EPHB2 (lysine site: K158) (UniProt P29323),2.25 (inactive)
14,FLNA (lysine site: K1593) (UniProt P21333),2.69 (inactive)
15,CCT4 (lysine site: K489) (UniProt P50991),2.21 (inactive)
16,SEMA3C (lysine site: K495) (UniProt Q99985),2.53 (inactive)
17,PABPC1 (lysine site: K157) (UniProt P11940),1.38 (active)
18,PRDX1 (lysine site: K199) (UniProt Q06830),2.6 (inactive)
19,UniProt Q15149 (lysine site: K2706),3.69 (inactive)
20,PABPC1 (lysine site: K512) (UniProt P11940),3.06 (inactive)
21,MYH9 (lysine site: K856) (UniProt P35579),2.68 (inactive)
22,LAMA5 (lysine site: K1854) (UniProt O15230),3.02 (inactive)
23,ACTN1 (lysine site: K492) (UniProt P12814),0.906 (active)
